Assay outcomes as filed in PubChem.
KB-3-1 cytotox = KB-3-1 parental cell cytotoxicity; KB-3-1 viability, CellTiter-Glo ATP luminescence, 72 h; Potency, µM (doses to about 46.1 µM), hits mostly cytotoxic; 1.4% of 400,000 active; also: nearly all actives have a fitted effect of over 60% in size
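Luminescent ATP read-out (CellTiter-Glo) measures survival of drug-naive KB-3-1 cells after 72 h compound exposure at 37 °C. Titration series was screened from lowest to highest concentration, with DMSO vehicle plates as background controls.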
MCF10A rereplic = inducers of DNA re-replication in MCF 10A breast cells. MCF 10A DNA re-replication, Hoechst nuclear intensity, 48 h. Potency, µM (top dose mostly 46.1 µM), usual class: activators. AID 624296. 2.9% of 350,000 active; also: nearly all actives have a fitted effect of over 50% in size
HT1080 IDH1KD tx = HT-1080 IDH1 knockdown cell toxicity (counter line) | HT-1080 IDH1 knockdown viability, ATP luminescence, 48 h | Potency, µM (titrated, usually from 46.1 µM), usual class: cytotoxic | 2% of 360,000 active
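IDH1KD HT-1080 cells, 750/well, RPMI + 5% FBS; compound pinned after 2 h settling; 48 h, 37 °C; CellTiter-Glo luminescence; % activity normalised to DMSO and no-cell wells; curves fitted, classed by r2 and efficacy.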
SW480 rereplic = induces DNA re-replication in SW480 colon adenocarcinoma cells; SW480 DNA re-replication, Hoechst DNA content imaging, 48 h; Potency, µM (top dose mostly 46.1 µM), hits mostly activators; 1.8% of 340,000 active; AID 624297; also: nearly all actives have a fitted effect of over 55% in size
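Readout is total intensity of Hoechst-stained nuclei, excited at 405 nm and collected at 500-530 nm. Compound treatment lasted 48 hr at 37 C in 5% CO2 before staining.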
HT1080-NT tox = kills 2HG-producing HT-1080-NT fibrosarcoma cells; 1.6% of 360,000 active; AID 686970; Potency, µM (highest dose often 46.1 µM), actives largely listed as cytotoxic; HT-1080-NT fibrosarcoma viability, CellTiter-Glo ATP luminescence, 48 h;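 also: NT is the 2HG producing partner of a matched IDH1 knockdown line; nearly all actives have a fitted effect of over 55% in size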
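A 48-hour cytotoxicity screen used HT-1080-NT cells plated 2 hours before compound delivery. ATP-based CellTiter-Glo luminescence measured viability, normalized to DMSO and no-cell controls.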
KB-V1 MDR tox = kills drug-selected multidrug resistant KB-V1 cells; KB-V1 MDR cells viability, CellTiter-Glo, 72 h; Potency, µM (series often up to 46.1 µM), actives largely listed as cytotoxic; 3.4% of 400,000 active; also: nearly all actives have a fitted effect of over 60% in size
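qHTS viability screen in drug-selected KB-V1 MDR cells: 72 h compound treatment at 37 degrees C, ATP luminescence end point.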
Numbers stand for hits; . = inactive; ? = inconclusive; / = not tested or not shown; ! = repeats disagree; [ ] = remark or other dose. Only some compounds are listed: those with a hit (about 8% of all), similar ones and a draw of the others. Calls follow the shape of the dose curve; as a rule, active = well fitted curve in the direction sought with a large enough effect; inconclusive = small, poorly fitted or top-dose-only effect, or another doubt; inactive = no such curve, though single readings can be large; an effect the other way counts as inactive or inconclusive.

SMILES | KB-3-1 cytotox | MCF10A rereplic | HT1080 IDH1KD tx | SW480 rereplic | HT1080-NT tox | KB-V1 MDR tox
CCOC(=O)c1sc(=N)n(-c2ccc(OC)cc2)c1C | . | . | . | . | . | .
CCOC(=O)c1c(C)[nH]c(C(=O)CN2C(=O)C(=O)N(CC(C)C)C2=O)c1C | . | . | . | . | . | .
O=C(CSc1nnc(-c2c[nH]c3ccccc23)n1CC1CCCO1)Nc1ccc2c(c1)OCCO2 (configuration not stated) | . | 29.1µM | . | . | . | .
CCOCCc1nnc(NC(=O)C(=O)c2cc(C)n(-c3cccc(Cl)c3)c2C)s1 | . | / | / | / | / | .
C/C(CCC12CC3CC(CC(C3)C1)C2)=N\NC(N)=S | . | ? | ? | 3.3µM | ? | .
CCN1CCN(Cc2ccc(NC(=O)c3ccc(C)c(NC(=O)c4cncc(-c5cccs5)c4)c3)cc2C(F)(F)F)CC1 | ? | 5.2µM | 18µM | ? | 21µM | ?
CCN1CCc2c(sc(NC(=O)c3ccc(S(=O)(=O)N(CC)c4ccccc4)cc3)c2C(N)=O)C1 | ? | 11.6µM | 5.8µM | ? | 18.4µM | ?
O=C(CSc1nnc(-c2cccs2)o1)Oc1ccc(Cl)cc1 | . | / | / | / | / | .
COc1ccccc1NC(=S)N1CCC(c2nc3cc(C)c(C)cc3[nH]2)CC1 | . | . | . | . | . | .
CCCCCCc1cc2cc(C(=O)Nc3ccc(OC)cc3)c(=O)oc2cc1O | 8.2µM | 0.73µM | . | 15µM | . | 8.2µM
C(=N\n1cnnc1)/c1cn(Cc2ccccc2)c2ccccc12 | . | ? | ? | . | . | 15µM
CCOc1ccc(CC(=O)NCc2ccc3c(c2)CCN3C(=O)c2ccccc2)cc1OCC | . | / | / | / | / | .
COc1cccc(NC(=O)CNC(=O)Cn2c(C)cc3ccccc3c2=O)c1 | . | / | / | / | / | .
CCCCCCC[n+]1ccc(/C=C/c2c[nH]c3ccccc23)c2ccccc21 | 7.3µM | / | / | / | / | ?
O=C(CCC1CCN(C(=O)C2CC=CCC2)CC1)Nc1ccccc1 (configuration not stated) | . | / | . | / | . | 16.4µM
COc1ccccc1NC(=O)C(CC(C)C)NC(=O)C1CCCCC1 (configuration not stated) | . | . | . | . | . | 4.11µM
COc1ccc(COC(=O)C2=C(C)NC(=O)NC2c2cccc(OC)c2OC)cc1 (configuration not stated) | . | . | . | . | . | .
NC(N)=N/N=C/c1cccc(Cl)c1Cl | ? | . | 21µM | ? | 23µM | ?
Fc1c(-c2ccc3ncnc(NCc4cccs4)c3c2)ccc2c1OCO2 | . | / | / | / | / | .
C/C(=N\NC(=O)c1cccc2ccccc12)c1cccnc1 | . | . | ? | . | . | .
Cc1ccc(S(=O)(=O)CCC(=O)c2ccc(F)cc2)cc1 | . | 4.6µM | ? | ? | ? | .
CCN1CCC(CNCc2cn(-c3ccc(OC)cc3)nc2-c2ccccc2Cl)C1 (configuration not stated) | ? | ? | ? | ? | 16.4µM | .
O=C(NC1CCCc2ccccc21)C1CCN(c2nnc(-n3cccc3)s2)CC1 (configuration not stated) | . | 16µM | . | . | . | ?
CCC1OC(C(C)C)Cc2[nH][nH]c(=O)c21 (configuration not stated) | . | / | . | / | . | .
Cc1cccc(C(=O)OCC(=O)c2cccc(Br)c2)c1O | . | . | . | . | . | .
SMILES | KB-3-1 cytotox | MCF10A rereplic | HT1080 IDH1KD tx | SW480 rereplic | HT1080-NT tox | KB-V1 MDR tox
CCCCn1c(N)c(N(Cc2ccccc2OC)C(=O)c2ccc([N+](=O)[O-])s2)c(=O)[nH]c1=O | ? | ? | . | 20.6µM | . | .
O=C(CC1CCCCC1)Nc1ccccc1-c1ccccc1 | . | ? | . | . | . | .
COc1ccc(CNS(=O)(=O)c2cc(-c3cc(C)no3)ccc2OC)cc1OC | ? | . | . | . | . | .
Cc1ccc2c(c1)c1c(c(=O)n(Cc3ccccc3)c(=O)n1CC(=O)NCc1ccccc1Cl)n2C | . | / | / | / | / | .
Cc1ccc(NC(=S)NNC(C)(C)C)cc1 | . | . | 18µM | ? | ? | .
COc1ccc2c(c1)C(=O)Cc1ccccc1O2 | . | . | . | . | . | .
Cc1nn(Cc2ccccc2)c(=O)c2nn(-c3ccc(Cl)cc3)c(C)c12 | . | . | . | . | . | 8.2µM
C#CCNC(=O)C1=C[C@H](C(C)(C)C)C[C@H](OCc2ccc(CO)cc2)O1 | . | 18µM | ? | . | . | .
O=c1/c(=C\c2ccc3c(c2)OCO3)sc2n1CCCN=2 | . | . | . | . | . | 13µM
CCCn1c(SCC(=O)NC(=O)NC(C)(C)C)n[nH]c1=O | . | . | . | . | . | .
CCC(Sc1nc(C)cc(C)n1)C(=O)NC1=NN=C(c2ccc(C)cc2)CS1 (configuration not stated) | . | ? | ? | ? | ? | .
CCc1ccc(N2CC(C(=O)OCC(=O)NC3CC3)CC2=O)cc1 (configuration not stated) | . | . | . | . | . | .
CCOC(=O)c1ccc(NC(=O)CCC(=O)N2Cc3ccccc3Oc3ncccc32)cc1 | . | / | / | / | / | .
Cc1cnc(C=NNC(N)=S)c2cccc(N)c12 | . | . | ? | ? | . | 7.3µM
COCCNC(=S)NCCCNc1nc2cc3c(cc2cc1C#N)OCO3 | . | . | . | . | . | .
CCC(C)C(NC(=O)C1CCC(C)CC1)C(=O)Nc1cc(OC)ccc1OC (configuration not stated) | . | . | ? | . | . | 2.59µM
O=C(NCCCNC(=O)c1ccc(-c2cc(Cl)ccc2Cl)o1)c1cnccn1 | . | . | . | . | . | .
COc1ccc(N2CC(C(=O)N/N=C/c3ccc(C)cc3)CC2=O)cc1 (configuration not stated) | 1.8µM | 2.3µM | 2.3µM | 5.2µM | 3.3µM | 1.5µM
O=C(CSc1nnc(CNc2ccc(F)cc2)o1)c1ccccc1 | . | . | . | . | . | .
O=C(/C(=C/c1ccc(Cl)cc1)c1nc2ccccc2[nH]1)c1cccs1 | . | 5.17µM | 16.4µM | ? | 16.4µM | ?
CC(C)(C)CC(C)(C)NCC(O)COc1c(F)cc(Br)cc1F (configuration not stated) | ? | . | 21µM | ? | 21µM | 21µM
CCn1c(O)c(/C=N/N=C/c2ccccc2)c2ccc(C3=NNC(=O)CC3)cc21 | ? | 16µM | ? | . | . | ?
